In PubChem BioAssay:
Active and inactive are the calls of the source.

Experiments:
[1] = compound effects on lung adenocarcinoma cell viability – A549, calcein-AM fluorescence, 48 h, basal, profiling panel (AID 1162); settings: higher = more signal
[2] = compound effects on differentiated 3T3-L1 adipocyte viability – cell-based, 3T3-L1 adipocytes, calcein-AM fluorescence, 48 h, basal, profiling panel (AID 1163); settings: 3T3-L1 adipocytes viability, higher = more signal
[3] = compound effects on hepatocellular carcinoma cell viability – HepG2, calcein-AM fluorescence, 48 h, basal, profiling panel (AID 1164); settings: higher = more signal
[4] = compound effects on multiple myeloma cell viability – MM1S, calcein-AM fluorescence, 48 h, basal, profiling panel (AID 1165); settings: higher = more signal;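 note: viability of MM1S multiple myeloma cells under basal unstimulated conditions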
[5] = calcein-AM signal in unstimulated myeloma cells – cell-based, calcein-AM fluorescence, 48 h, PK04 Diversity Set, profiling panel (AID 1166); settings: RPMI8226 myeloma viability, higher = more signal;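 note: cells grown under basal conditions without added stimulus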
[6] = JC-1 mitochondrial signal, unstimulated HepG2 cells – cell-based, JC-1 fluorescence, 24 h, 100 nL compound, profiling panel (AID 1167); settings: HepG2 mitochondrial potential, higher = more signal
[7] = JC-1 mitochondrial signal, unstimulated adipocytes – cell-based, JC-1 fluorescence, 3T3-L1 adipocytes, 24 h, 100 nL compound, profiling panel (AID 1168); settings: JC-1 mitochondrial fluorescence, higher = more signal, called active from +8 up or from −8 down
[8] = JC-1 mitochondrial signal, unstimulated myeloma cells – cell-based, JC-1 fluorescence, RPMI8226, 24 h, 100 nL compound, profiling panel (AID 1169); settings: JC-1 mitochondrial potential fluorescence, higher = more signal
[9] = JC-1 mitochondrial signal, unstimulated MM1S myeloma – cell-based, JC-1 fluorescence, 24 h, 100 nL compound, profiling panel (AID 1170); settings: MM1S mitochondrial potential, higher = more signal
[10] = resazurin metabolic signal in A549 cells – cell-based, resazurin fluorescence, 24 h, PK04 Diversity Set, profiling panel (AID 1171); settings: A549 viability, higher = more signal, called active from +8 up or from −8 down
Note: test concentration not given here.

Structure (SMILES) | z-score [1] | z-score [2] | z-score [3] | z-score [4] | z-score [5] | z-score [6] | z-score [7] | z-score [8] | z-score [9] | z-score [10]
Cc1cc(C)c(C(O)C2C=CC3C(=O)N(c4ccccc4)C(=O)C3N2Nc2ccccc2)c(C)c1 (stereo not given) | 0.479 | -1.35 | 1.37 | 0.541 | 0.281 | -1.21 | -0.422 (inactive) | -0.225 | -0.425 | -0.825 (inactive)
CCC[C@@H]1C[C@@]1(CCC)[C@@H](NC(=O)c1ccco1)c1ccc(Cl)cc1 | -1.03 | -0.741 | -1.06 | -1.6 | -4.31 | -1.62 | -0.00207 (inactive) | -0.736 | -2.07 | -1.91 (inactive)
COCCOC(=O)N1C(=O)[C@@]2(c3cc(C#CCCO)ccc31)[C@H](C(=O)NC[C@H](O)c1ccccc1)[C@H]1C(=O)O[C@H](c3ccccc3)[C@H](c3ccccc3)N1[C@@H]2c1ccccc1OCCO | 1.27 | 0.904 | 1.21 | -1.96 | -3.05 | -1.36 | 0.833 (inactive) | -0.844 | -0.424 | 0.715 (inactive)
N#Cc1ccc(NN2C(C(O)c3ccco3)C=CC3C(=O)N(c4ccccc4)C(=O)C32)cc1 (stereo not given) | -0.121 | -0.908 | 1.26 | -0.372 | -0.197 | -0.764 | -0.829 (inactive) | 0.45 | 0.121 | -0.2 (inactive)
CC(C)C[C@@H]1NC(=O)[C@@H]2C[C@H](C(=O)NCCCC[N+](C)(C)C)[C@H](c3cccc(OCCO)c3)N2C1=O | -0.316 | -0.0337 | -0.75 | -1.3 | -0.122 | -1.16 | -0.915 (inactive) | 0.789 | -0.132 | -0.331 (inactive)
CC(C)CNC(=O)[C@@]1(C)c2ccccc2C(=O)N(Cc2ccccc2)[C@H]1c1ccc(CO)cc1 | -0.151 | -0.751 | -0.323 | -0.408 | 0.0402 | 0.164 | -0.491 (inactive) | 0.0136 | -0.216 | 0.407 (inactive)
C=CCNC(=O)[C@H]1[C@@H]2C(=O)O[C@@H](c3ccccc3)[C@@H](c3ccccc3)N2[C@@H](c2ccc(OCCO)cc2)[C@]12C(=O)N(C(=O)OCCOC)c1ccc(C#CC3=CCCCC3)cc12 | -0.906 | 0.968 | -0.546 | -1.96 | -2.49 | -0.609 | 2.06 (inactive) | -0.753 | -1.05 | 0.248 (inactive)
COC(=O)C(CC#Cc1ccc2c(c1)[C@]1(C(=O)N2)[C@H](C(=O)N2CCc3cc(OC)c(OC)cc3C2)[C@H]2C(=O)O[C@H](c3ccccc3)[C@H](c3ccccc3)N2[C@@H]1c1ccc(O)cc1)C(=O)OC | -0.703 | 1.08 | 0.613 | -0.993 | -3.27 | -1.81 | 0.604 (inactive) | -0.606 | 0.567 | -0.216 (inactive)
COc1ccc(C#Cc2ccc3c(c2)[C@]2(C(=O)N3)[C@H](C(N)=O)[C@H]3C(=O)O[C@H](c4ccccc4)[C@H](c4ccccc4)N3[C@@H]2c2ccc(O)cc2)cc1 | -0.765 | 0.13 | -4.5 | -3.29 | -4.56 | -3.11 | 0.283 (inactive) | -1.1 | -2.28 | -1.05 (inactive)
COCCOC(=O)N1C(=O)[C@@]2(c3cc(C#CC4(O)CCCCCC4)ccc31)[C@H](C(=O)N1CCc3cc(OC)c(OC)cc3C1)[C@H]1C(=O)O[C@H](c3ccccc3)[C@H](c3ccccc3)N1[C@@H]2c1ccccc1OCCO | 0.863 | 1.59 | 0.898 | -0.401 | -1.47 | 0.782 | 1.29 (inactive) | -0.477 | -0.952 | 0.993 (inactive)
Cc1ccc(N2C(=O)c3ccccc3[C@](C)(C(=O)NC(C)C)[C@@H]2c2ccc(CO)cc2)nc1 | -0.465 | 0.92 | -1.37 | -1.03 | -1.35 | -0.42 | -0.424 (inactive) | -0.586 | 1.34 | 0.0095 (inactive)
O=c1c2ccc(Br)cc2nc(-c2ccccc2)n1Cc1cccc(O)c1 | -0.277 | 1.02 | 0.196 | -0.115 | 0.195 | -0.0225 | -0.525 (inactive) | 0.385 | -0.258 | 0.0972 (inactive)
COC(=O)[C@H]1N=C(c2ccc(OCCCO)cc2)O[C@H]1c1ccccc1CN=[N+]=[N-] | -0.348 | -0.409 | 0.0036 | -1.95 | -0.35 | -0.393 | 0.957 (inactive) | 0.344 | -0.823 | 2.65 (inactive)
OCCCC1=CC(c2cccs2)N(Cc2cccc(OC(F)(F)F)c2)CC1 (stereo not given) | -0.686 | -0.777 | -1.13 | -3.3 | -3.79 | -1.24 | -1.13 (inactive) | -0.733 | 0.478 | 0.397 (inactive)
CCOC(=O)C[C@H]1[C@H](OC(=O)Cc2ccc3c(c2)OCO3)[C@@H](NC(=O)c2ccccc2)c2cc(OCCCO)ccc2N1C(=O)c1ccc2ccccc2n1 | 1.86 | 1.08 | 1.8 | -0.198 | -0.243 | 1.12 | 0.607 (inactive) | -0.156 | -0.178 | -1.38 (inactive)
